Source: PubChem (National Center for Advancing Translational Sciences (NCATS))
The list is not random: actives were taken first. Their share in the collection is about 13%.
miR-21 act: qHTS Assay for Modulators of miRNAs and/orActivators of miR-21; 340,000 tested, under 10 active; HeLa miR-21 FLuc reporter, luciferase, 48 h; Potency, µM (doses to about 38.3 µM), for inactives: at the top dose activity change, positive = activation, usual class: activators;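 note: % of control where 0% means no effect; miR-21 action dims this reporter so a rising signal means less miR-21 action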
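HeLa miR-21-FLuc reporter line, endogenous miR-21; 2000 cells/well in DMEM/10% FBS; compound titration up to ~40uM final, 48 h, 37 degree Celsius; luciferase detection reagent, 15 min lysis, CCD luminescence.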
LMNA splice mod: qHTS Assay for Modulators of Lamin A Splicing | HeLa LMNA splicing GFP/RFP minigene ratio, 48 h | Potency, µM (top dose mostly 46.1 µM), inactives show top-dose ratio change, negative = inhibition, most hits filed as inhibitors | 200,000 compounds, 0.01% hits | AID 1487, 2009; active = well fitted inhibition curve with a large enough effect in the signal ratio, with a control signal flat, not every such curve was filed as active; inconclusive = small, poorly fitted or top-dose-only effect, or effect the other way, or a change in a side signal; the % refers to the signal ratio; note: potency is the fitted concentration of half-maximal effect; % is set by controls: 0 for no effect and ±100 for the full control effect
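S3 HeLa stable clones carrying a lamin A-EGFP splicing minigene plus DsRed2 were seeded at 600 cells/well in Opti-MEM with 2% FBS, pin-dosed and incubated 48 h at 37°C. Acumen cytometry (488 nm) gave the GFP/RFP total-intensity ratio.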
ALDH1A1 block: qHTS Assay for Inhibitors of Aldehyde Dehydrogenase 1 (ALDH1A1). 220,000 compounds, 7.3% hits. Potency, µM (doses to about 75.3 µM), for the others: top-dose activity, negative = inhibition, hits mostly inhibitors. AID 1030, 2008. Purified ALDH1A1, NADH fluorescence, propionaldehyde substrate. Aldehyde dehydrogenase 1A1 (Homo sapiens), P00352; active = well fitted inhibition curve with a large enough effect, not every such curve was filed as active; inconclusive = small, poorly fitted or top-dose-only effect, or another doubt; inactive = no such curve, though single readings can be large or run the other way;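 note: potency is the fitted concentration of half-maximal effect; plate controls were no enzyme wells and a reference inhibitor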
G9a inh: qHTS Assay for Inhibitors of Histone Lysine Methyltransferase G9a; 350,000 compounds, 8.8% hits; G9a H3K9 monomethylation, AlphaScreen, 2 h; Potency, µM (top dose mostly 102 µM), for inactives: at the highest dose activity, negative = inhibition, hits mostly inhibitors; AID 504332, 2011; Histone-lysine N-methyltransferase EHMT2 (Homo sapiens), Q96KQ7; note: potency is the fitted concentration of half-maximal effect; % is set by controls: 0 for no effect and ±100 for the full control effect; nearly all actives have a fitted effect of over 75% in size
Target sequence (Q96KQ7 913-1193 limits assumed): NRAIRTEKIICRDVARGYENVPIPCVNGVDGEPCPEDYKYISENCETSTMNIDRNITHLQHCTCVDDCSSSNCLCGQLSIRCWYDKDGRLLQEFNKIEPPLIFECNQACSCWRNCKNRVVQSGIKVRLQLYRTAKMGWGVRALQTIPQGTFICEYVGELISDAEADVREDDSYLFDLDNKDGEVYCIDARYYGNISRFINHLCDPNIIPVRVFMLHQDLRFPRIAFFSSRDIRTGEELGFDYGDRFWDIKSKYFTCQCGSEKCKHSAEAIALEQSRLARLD
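Methyltransferase reactions run at room temperature for 2 h (20 nM enzyme, 500 nM biotin-H3K9 peptide, 20 uM SAM) after a 15 min compound preincubation; product detected by AlphaScreen beads and anti-H3K9me1 antibody.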
Sfp PPTase inh: qHTS Assay for Inhibitors of Bacillus subtilis Sfp phosphopantetheinyl transferase (PPTase); Potency, µM, without a hit: largest response in the series, negative = inhibition, usual class: inhibitors; 310,000 compounds, 3.5% hits; 4'-phosphopantetheinyl transferase ffp (Bacillus subtilis), Q9F4F7; Biochemical Sfp PPTase activity, qHTS;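 note: the enzyme is Sfp with the accession as filed and its product quenches rhodamine fluorescence; potency is the fitted concentration of half-maximal effect; 0% = enzyme reaction without inhibitor and -100% = no enzyme wells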
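Sfp 15 nM + cpd, 15 min RT; start w/ rhodamine-CoA 5 uM, BHQ-2-YbbR 12.5 uM (final); 50 mM Hepes pH 7.6, 10 mM MgCl2, 0.01% NP-40, 0.01% BSA; read 525/598 nm at 0 and 30 min.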
KDM4E inh: qHTS Assay for Inhibitors of Human Jumonji Domain Containing 2E (JMJD2E). 230,000 compounds, 1.6% hits. AID 2147, 2009. JMJD2E catalytic domain, FDH-coupled NADH fluorescence (FDH is formaldehyde dehydrogenase). Potency, µM (titrated, usually from 57.1 µM), without a hit: at the highest dose activity change, negative = inhibition, actives largely listed as inhibitors; active = well fitted inhibition curve with a large enough effect, not every such curve was filed as active; inconclusive = small, poorly fitted or top-dose-only effect, or another doubt; inactive = no such curve, though single readings can be large or run the other way;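 note: potency is the fitted concentration of half-maximal effect; 0% = wells with enzyme and -100% = buffer wells without enzyme; nearly all actives have a fitted effect of over 50% in size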
Target sequence (B2RXH2 1-337 limits assumed): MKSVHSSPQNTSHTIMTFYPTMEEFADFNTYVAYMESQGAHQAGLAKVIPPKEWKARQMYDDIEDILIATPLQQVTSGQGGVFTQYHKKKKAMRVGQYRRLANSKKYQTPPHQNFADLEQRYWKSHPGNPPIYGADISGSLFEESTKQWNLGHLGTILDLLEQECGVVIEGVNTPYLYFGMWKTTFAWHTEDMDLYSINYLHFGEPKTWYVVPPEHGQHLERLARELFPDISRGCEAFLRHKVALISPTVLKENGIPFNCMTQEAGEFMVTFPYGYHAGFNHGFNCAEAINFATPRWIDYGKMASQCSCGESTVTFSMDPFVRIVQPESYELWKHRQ
* hit, by the source's call; u = inconclusive; x = not tested or not shown; [ ] = remark or other dose. Unless noted, calls come from the whole dose curve; as a rule, active = well fitted curve in the direction sought with a large enough effect; inconclusive = small, poorly fitted or top-dose-only effect, or another doubt; inactive = no such curve, though single readings can be large; an effect the other way counts as inactive or inconclusive.

SMILES | miR-21 act | LMNA splice mod | ALDH1A1 block | G9a inh | Sfp PPTase inh | KDM4E inh
CCCCCCC(=O)Nc1cc2c(C)cc(=O)oc2cc1C | 0% | -4% | 5µM* | u | -17% | u
O=c1c2ccccc2[nH]c(=S)n1CCCN1CCN(c2ccccc2)CC1 | 16% | x | x | -22% | 7% | x
N/C(Cc1nc2ccccc2s1)=N\O | -6% | x | x | -15% | 2% | -26%
Cc1ccc2c(c1)nnn2C1CCN(C(=O)C2CCCCC2)CC1 | -6% | u | 7.9µM* | 1% | 9% | 7%
Cc1cc(Cl)ccc1OCC(=O)Nc1c(Cl)ccc2nsnc12 | 0% | x | x | -36%[59 µM] | x | x
O=C(CNCCC1=CCCCC1)Nc1ccc(N2CCCCCC2)cc1 | 0% | u | u | u | 16µM* | u
COc1ccc(-n2c(SCC(=O)Nc3ccccc3OC)nc(O)c(Cc3ccccc3)c2=O)cc1 | -2% | x | x | x | -13% | x
COC(=O)c1ccc(-c2nc3cc(Cl)c(N)cc3s2)cc1 | -25% | -8% | 10% | 4%[59 µM] | -3% | 2.5µM*
CC1(C)C(CSc2nc3ccccc3[nH]2)C1(Cl)Cl (stereo not drawn) | -30% | x | -7% | 32% | 11% | 12%
O=C(O)c1cccc(-c2ccc(/C=N/NC(=O)c3cccnc3)o2)c1 | -25% | 5% | u | 13µM* | u | 9%
Cc1ccc(O)c(N/C=C/C(=O)c2ccc(F)cc2)c1 | -57% | x | x | 35µM* | 0% | x
CCCCn1c(SCC(=O)NCc2ccco2)nc2ccc(N3CCOCC3)cc2c1=O | -10% | 4% | u | 4%[12.7 µM] | 45µM* | u
O=C1CC(N2CCCCCC2)C(=O)N1c1ccc(F)cc1 (stereo not drawn) | 0% | 2%[46 µM] | 13µM* | 11µM* | -5% | -28%
O=[N+]([O-])c1nn(-c2ccc3c(c2)OCCO3)n(O)c1=NC1CCCCCC1 | -48% | u | 14µM* | 13µM* | -18% | -9%
CS(=O)(=O)CCCCN=C=S | x | u | u | x | u | -4%
Cn1ccnc1SCC(=O)c1cc2ccccc2o1 | -45% | -1% | 20µM* | 40µM* | -21% | -9%
O=C(Cn1cnc2ccccc2c1=O)c1ccc(Cl)cc1 | -64% | x | -2% | 3% | 21% | 8%
CN1CCN(CCOc2ccc(Cc3ccccc3)cc2)CC1 | -5% | x | x | u | -1% | x
CCc1nnc(SCC(=O)N2CCc3ccccc32)n1CC | -5% | x | x | x | 7% | x
CCOC(=O)C1=C(C)N(CCCCCC(=O)O)C(=O)NC1c1ccccc1OC(=O)c1cccs1 (stereo not drawn) | -5% | 6% | 13% | 18% | -6% | 7%
CCOc1ccc(NC(=O)CCc2nc3cccnc3n2-c2ccccc2)cc1 | 6% | x | x | -26%[59 µM] | x | x
COc1ccc(NC(=O)CN2CCN(C3c4ccccc4-c4ccccc43)CC2)c(OC)c1 | 1% | 6% | 6% | 45µM* | u | 8%
CCOc1ccc(CN(CCc2ccc3c(c2)OCO3)Cc2cc(OC)c(OC)cc2OC)cc1 | 16% | x | x | 2.8µM* | x | x
CC(C)(C)NCCOc1ccc(Br)cc1 | -4% | 1% | u | 18µM* | -11% | u
COC(=O)C1=C(C(=O)OC)C2(OC1c1cccc(F)c1)C(=O)c1ccccc1C2=O (stereo not drawn) | 5% | 2% | -10% | 25µM* | 79µM* | 1%
SMILES | miR-21 act | LMNA splice mod | ALDH1A1 block | G9a inh | Sfp PPTase inh | KDM4E inh
O=C(Nc1ncc(Cc2ccc(F)cc2)s1)c1ccc2c(c1)CC(c1ccccc1)OC2=O (stereo not drawn) | 1% | x | x | -2%[59 µM] | x | x
CC(=O)Nc1ccc(S(=O)(=O)N(C2=NCC(C)S2)c2ccccc2)cc1 (stereo not drawn) | -2% | -10% | 13µM* | -13%[59 µM] | 18% | 1%
COc1ccc(C)cc1S(=O)(=O)N1CCCC(C(=O)N2CCN(c3ccccc3F)CC2)C1 (stereo not drawn) | 25% | x | x | 36% | 3% | x
COC(=O)N1CCC2(CCCN(c3ncccn3)C2)CC1 | x | x | -1% | 0%[12.7 µM] | 8% | x
CCCCN(CCCC)C(=O)/C=C/c1cccc([N+](=O)[O-])c1 | -1% | -15% | 4.5µM* | u | -3% | 3%
COc1ccc(C=C2C(=O)c3ccccc3C2=O)cc1O | -13% | x | 0.89µM* | 13µM* | -18% | -25%
CCc1cc(C(=O)c2ccc(C)cc2)c(NC(=O)CCl)s1 | 10% | u | 2.5µM* | u | u | -7%
Cn1nnc(NC(=S)NC(=O)Cc2ccccc2)n1 | -1% | x | u | 2.8µM* | -27% | -12%
O=C(CN1CCN(C2CCCCC2)C(=O)C1=O)Nc1ccc(Cl)cc1 | -2% | -7%[46 µM] | x | 12%[59 µM] | x | x
COc1ccc(NC(=O)N2CCc3nc(COc4ccccc4)c4c(c3C2)CO[C@@H](C)C4)cc1 | x | 14%[9.22 µM] | 22%[13.5 µM] | x | -1% | -6%[11.4 µM]
O=C(NCc1cccc(F)c1)c1ccc2nc(N3CCCCC3)sc2c1 | -49% | x | x | 5%[59 µM] | x | x
CN(C)CCNC(=O)COc1ccc(C23CC4CC(CC(C4)C2)C3)cc1 | 15% | u | -2% | 50µM* | -7% | -14%
Cc1c(C)n(CC(O)CN2CCCCC2)c2ccccc12 (stereo not drawn) | 0% | -6% | u | u | -25% | u
COc1cc(/C=N/NC(=O)c2cccc(NC(=O)c3ccccc3)c2)ccc1O | -3% | x | x | 17% | 5% | x
